Data taken from paper PMC5540273 (PLoS ONE, 2017).

These compounds were tested on T1, CDC2L5.
T1 construct: gene CDK13
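Further: kd values determined as follow-up on hits from a single-replicate KINOMEscan panel screen.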

`CCn1c(-c2c(N)noc2C)nc2cnccc21` [SB-737856] and `CCn1c(-c2ccccc2)nc2cnccc21` [SB-733416] cannot be ordered by Kd: greater than 10 µM for the first, greater than 10 µM for the second.

`COc1ccc(CSc2nnc(-c3ccc4c(c3)CCO4)o2)cc1` showed a Kd greater than 10 µM.

The compounds below were run on T2, CDK11.
T2 construct: gene CDK19

Compared with `CC(=O)c1cccc(NC(=O)NC2CCN(c3ccnc(Nc4ccc(F)cc4)n3)C2)c1` (stereo not shown) [GSK1379710], `Nc1ncnc2occ(-c3ccc4c(c3)CCN4C(=O)Cc3cc(F)ccc3F)c12` [GSK2645446] is 1.8-fold lower in Kd: 2000 nM for the first, 1100 nM for the second. The second binds more tightly here.

Going from `Cc1cnc(N)c(/C=C/c2cncc(C(=O)NCCc3ccc(Cl)cc3Cl)c2)c1.Cl` [GSK190937] to `O=c1cc(N2CCOCC2)nc2n(Cc3cccc(Cl)c3Cl)c3ccccc3n12` [GSK2299009], the Kd rises from 410 nM to greater than 10000 nM.

What follows are compounds tested on CDK4-cyclinD1.

Compared with `CC(=O)c1c(C)c2cnc(Nc3ccn(C)n3)nc2n(C2CCCC2)c1=O`, `CC(=O)c1c(C)c2cnc(Nc3ccc(N4CCNCC4)cn3)nc2n(C2CCCC2)c1=O` is 18-fold lower in Kd: 23 nM for the first, 1.3 nM for the second. The second binds more tightly here.

In the case of `CC(C)c1ccc(O)cc1Nc1ccnc2ccc(C(F)(F)F)cc12` [GW482059], the Kd is reported as greater than 10000 nM.
